Experimental data from PubChem BioAssay (NCATS).
Inconclusive results are not listed. Calls of active or inactive are those of the source. Calls follow the shape of the dose curve; as a rule, active = well fitted curve in the direction sought with a large enough effect; inconclusive = small, poorly fitted or top-dose-only effect, or another doubt; inactive = no such curve, though single readings can be large; an effect the other way counts as inactive or inconclusive.

Columns and labels:
[1] = target: Rap guanine nucleotide exchange factor 3 (Homo sapiens) (UniProt O95398); assay: Confirmatory qHTS for agonist of cAMP-regulated guanine nucleotide exchange factor 3 (EPAC1) (AID 1645881);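 also: EPAC1 catalysed release of BODIPY-GDP from Rap1B seen as fluorescence loss; 100% = effect of cAMP agonist control; nearly all actives have a fitted effect of over 75% in size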
Rap guanine nucleotide exchange factor 3 (Homo sapiens), sequence (O95398 whole entry, looked up): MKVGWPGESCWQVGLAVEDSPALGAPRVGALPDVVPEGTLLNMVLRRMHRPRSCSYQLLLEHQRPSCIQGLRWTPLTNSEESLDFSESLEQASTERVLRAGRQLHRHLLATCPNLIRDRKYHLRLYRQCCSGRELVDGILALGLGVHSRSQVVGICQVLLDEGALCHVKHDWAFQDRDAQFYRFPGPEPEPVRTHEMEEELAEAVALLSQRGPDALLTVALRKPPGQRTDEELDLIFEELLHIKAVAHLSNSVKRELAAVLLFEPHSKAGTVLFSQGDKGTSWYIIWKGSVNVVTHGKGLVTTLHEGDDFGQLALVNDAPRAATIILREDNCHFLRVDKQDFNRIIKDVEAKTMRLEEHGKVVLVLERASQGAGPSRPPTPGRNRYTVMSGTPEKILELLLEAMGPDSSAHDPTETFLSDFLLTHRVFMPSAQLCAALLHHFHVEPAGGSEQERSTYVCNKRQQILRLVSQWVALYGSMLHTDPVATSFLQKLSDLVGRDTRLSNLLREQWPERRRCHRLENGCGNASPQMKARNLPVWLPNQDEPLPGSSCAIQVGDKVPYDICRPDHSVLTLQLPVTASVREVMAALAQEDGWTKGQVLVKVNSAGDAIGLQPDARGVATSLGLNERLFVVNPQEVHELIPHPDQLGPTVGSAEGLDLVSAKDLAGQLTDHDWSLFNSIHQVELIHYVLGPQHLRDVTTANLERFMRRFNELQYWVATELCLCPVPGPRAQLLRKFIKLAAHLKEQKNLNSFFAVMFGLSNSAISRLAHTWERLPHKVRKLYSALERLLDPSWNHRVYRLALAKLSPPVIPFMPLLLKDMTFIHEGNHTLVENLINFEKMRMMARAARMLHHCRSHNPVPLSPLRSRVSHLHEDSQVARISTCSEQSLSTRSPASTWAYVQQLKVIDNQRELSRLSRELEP

[2] = target: Rap guanine nucleotide exchange factor 4 (Homo sapiens) (UniProt Q8WZA2); assay: Confirmatory qHTS for agonist of cAMP-regulated guanine nucleotide exchange factor 4 (EPAC2) (AID 1645884);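 also: nucleotide exchange releases bodipy-GDP from Rap1 and this lowers its fluorescence; % is scaled to controls: 0 for no effect and ±100 for the full control effect; nearly all actives have a fitted effect of over 65% in size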
Rap guanine nucleotide exchange factor 4 (Homo sapiens), sequence (Q8WZA2 whole entry, looked up): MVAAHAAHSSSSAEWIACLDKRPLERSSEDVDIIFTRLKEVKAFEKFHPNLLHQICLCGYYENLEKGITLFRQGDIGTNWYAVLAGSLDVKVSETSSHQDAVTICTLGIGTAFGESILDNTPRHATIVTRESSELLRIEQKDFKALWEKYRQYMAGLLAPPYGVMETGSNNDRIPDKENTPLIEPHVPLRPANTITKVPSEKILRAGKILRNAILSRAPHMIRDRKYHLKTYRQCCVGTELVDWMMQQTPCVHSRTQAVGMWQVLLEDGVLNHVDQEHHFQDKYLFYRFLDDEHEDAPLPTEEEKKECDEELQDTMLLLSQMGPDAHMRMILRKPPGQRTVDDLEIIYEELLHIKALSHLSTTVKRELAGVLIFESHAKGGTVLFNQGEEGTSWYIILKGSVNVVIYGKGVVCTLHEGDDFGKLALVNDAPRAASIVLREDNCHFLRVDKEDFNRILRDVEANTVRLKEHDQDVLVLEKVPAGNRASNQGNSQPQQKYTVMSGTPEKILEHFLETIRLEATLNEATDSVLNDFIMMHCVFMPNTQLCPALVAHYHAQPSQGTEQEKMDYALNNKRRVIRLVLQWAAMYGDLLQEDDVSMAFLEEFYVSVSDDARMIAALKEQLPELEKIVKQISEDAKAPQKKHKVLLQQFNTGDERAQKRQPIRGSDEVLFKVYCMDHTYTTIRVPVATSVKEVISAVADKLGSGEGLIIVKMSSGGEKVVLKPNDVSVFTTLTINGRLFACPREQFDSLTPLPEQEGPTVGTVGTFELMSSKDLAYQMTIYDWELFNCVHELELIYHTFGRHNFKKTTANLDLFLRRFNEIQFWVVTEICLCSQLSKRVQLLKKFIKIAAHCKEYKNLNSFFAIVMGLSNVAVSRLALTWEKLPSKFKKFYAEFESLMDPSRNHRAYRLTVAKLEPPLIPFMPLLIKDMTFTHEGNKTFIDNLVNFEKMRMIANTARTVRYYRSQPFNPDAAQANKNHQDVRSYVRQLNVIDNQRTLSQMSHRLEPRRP

[3] = target: Rap guanine nucleotide exchange factor 3 (Homo sapiens) (UniProt O95398); assay: Counterscreen qHTS for antagonist of cAMP-regulated guanine nucleotide exchange factor 3 (EPAC1) (AID 1645888);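 also: fluorescence loss as bound BODIPY-GDP is released from Rap1B; % of control where 0% means no effect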
Procedure, shortened: (§1)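 Measured: fluorescence of BODIPY-GDP bound to Rap1B, which falls as exchange proceeds. Conditions include 50 uM competing GDP, 5 and 30 min reads, and a later cAMP challenge for antagonist detection.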

[4] = target: Rap guanine nucleotide exchange factor 3 (Homo sapiens) (UniProt O95398); assay: Counterscreen qHTS for agonist of cAMP-regulated guanine nucleotide exchange factor 3 (EPAC1) (AID 1645889); also: % of control where 0% means no effect; nearly all actives have a fitted effect of over 40% in size
Procedure, shortened: as §1

COc1ccc(OC)c(NC(=O)c2nc(S(=O)(=O)Cc3ccccc3)ncc2Cl)c1
inactive: Potency [1] | Potency [2] | Potency [3]

Cc1ccccc1C(=O)Nc1ccccc1N1CCCCC1
inactive: Potency [1] | Potency [2] | Potency [3]

Cc1ccc(SCc2cc(=O)c3c(=O)n(-c4ccccc4)[nH]c3[nH]2)cc1
inactive: Potency [1] | Potency [2] | Potency [3]

CCOC(=O)c1ccc(NC(=O)c2c(N)n(Cc3ccccc3)c(=O)[nH]c2=O)cc1
inactive: Potency [1] | Potency [2] | Potency [3]

C[n+]1cccc2c(Br)ccc([O-])c21
inactive: Potency [1] | Potency [2] | Potency [3]

COc1ccc(C)cc1NC(=O)c1ccc2c(SCC(=O)O)c3c(nc2c1)CCCC3
inactive: Potency [1] | Potency [2] | Potency [3]

Cc1ccc(/C=C2/SC(=S)N(c3ccc(S(=O)(=O)Nc4nccs4)cc3)C2=O)cc1
inactive: Potency [1] | Potency [2] | Potency [3]

C=Cc1ccc(CC2(C)C(=O)Nc3ccc(Cl)cc32)cc1 (centres undefined)
inactive: Potency [1] | activation [2] 9.02% [at 17.1 µM, percent relative to cAMP agonist control] | activity change, negative = inhibition [3] -14.8% [at 30.8 µM]

CC(=O)C1=CCC(c2ccccc2Cl)N(S(=O)(=O)c2ccc(C)cc2)C1 (centres undefined)
inactive: Potency [1] | Potency [2] | Potency [3]

CCCCCOC(=O)C1=C(C)Nc2nnnn2C1c1ccccc1Cl (centres undefined)
inactive: Potency [1] | activation [2] 12.2% [at 17.1 µM, percent relative to cAMP agonist control] | activity change, negative = inhibition [3] -14.1% [at 30.8 µM]

CN(C)c1ccc(-c2[nH][nH]c(=O)c2NC(=O)c2ccc3ccccc3n2)cc1
inactive: Potency [1] | Potency [2] | Potency [3]

CCCCC1CC2=C(C(=O)OC(C)(C)O2)C(c2ccc(Cl)cc2)O1 (centres undefined)
inactive: Potency [1] | Potency [2] | Potency [3]

Cc1ccc(S(=O)(=O)N2CCN(c3ncnc4sccc34)CC2)cc1C
inactive: Potency [1] | Potency [2] | Potency [3]

COc1ccc(CCN2C(=O)CSC2=Nc2ccc(C(C)C)cc2)cc1OC
inactive: Potency [1] | Potency [2] | Potency [3]

COc1cccc(COC(=O)CSCC(=O)Nc2cccc(C)c2)c1OC
inactive: Potency [1] | Potency [2] | Potency [3]

O=C(Nc1nc(-c2ccc(F)cc2)cs1)C1CCN(C(=O)c2ccc(F)cc2)CC1
inactive: Potency [1] | Potency [2] | Potency [3]

C/C=C\C=C/C(=O)Nc1cccc(C2=NOC3(C2)C[C@H](C(N)=O)N(C(=O)c2ccc(OC)cc2)C3)c1 (some centres undefined)
inactive: Potency [1] | Potency [2] | Potency [3]

Cc1ccc(-c2ccc(CN3C(C(C)C)C(=O)N(Cc4cn(CCC5OCCO5)nn4)CCS3(=O)=O)cc2)c(C)c1 (centres undefined)
inactive: Potency [1] | Potency [2] | Potency [3]

COc1cc(/C=C/C(=O)c2ccc3c(c2)OCCO3)cc(Br)c1OCC(=O)N(C)C
inactive: Potency [1] | Potency [2] | Potency [3]

N#C/C(=C(/O)c1ccccc1F)c1nc2cc(C(F)(F)F)ccc2s1
inactive: Potency [1] | activation [2] 1.01% [at 17.1 µM, percent relative to cAMP agonist control] | activity change, negative = inhibition [3] 14.7% [at 30.8 µM]

Cc1cc(NC2=CC(=O)C(=O)c3ccccc32)no1
inactive: Potency [1] | Potency [2] | Potency [3]

Cc1ccc(C)c(NC(=O)CN(C)C(=O)c2ccccc2Cc2ccccc2)c1
inactive: Potency [1] | Potency [2] | Potency [3]

CCCCC(=O)N(C)c1c(CC)nc2c(OCc3ccc(C(F)(F)F)cc3)cccn12
inactive: Potency [1] | activation [2] 3.08% [at 17.1 µM, percent relative to cAMP agonist control] | activity change, negative = inhibition [3] -15.6% [at 30.8 µM]

Cc1cc(NS(=O)(=O)c2ccc(NC(=S)NC(=O)/C=C/c3ccccc3)cc2)no1
inactive: Potency [1] | activation [2] 1.85% [at 17.1 µM, percent relative to cAMP agonist control] | activity change, negative = inhibition [3] -2.1% [at 30.8 µM]

CCCCn1nnnc1C(c1cc2ccccc2o1)N1CCN(c2ncccc2C#N)CC1 (centres undefined)
inactive: Potency [1] | activation [2] 8.35% [at 17.1 µM, percent relative to cAMP agonist control] | activity change, negative = inhibition [3] -7.87% [at 30.8 µM]

CCN(CC)S(=O)(=O)c1ccc2[nH]c(=O)cc(C(=O)Nc3ccc(C)c(S(=O)(=O)N(CC)CC)c3)c2c1
inactive: Potency [1] | Potency [2] | Potency [3] | Potency [4]

O=C1NC[C@H](Cc2ccc(O)cc2)N(C[C@@H]2CCCN2C[C@H](Cc2ccc(O)cc2)N2C[C@H](Cc3ccccc3)N(CC3CCCCCC3)C(=O)C2=O)C1=O
inactive: Potency [1] | Potency [2] | Potency [3]

Cc1cccc(NC(=O)CNC(=O)CCc2nc3sc4c(c3c(=O)[nH]2)CCCC4)c1C
inactive: Potency [1] | Potency [2] | Potency [3]

CCOC1=C2[C@@H](CN(S(=O)(=O)c3ccc(C)cc3)[C@H]2c2ccccc2Cl)[C@H]2C(=O)NC(=O)[C@H]2C1
inactive: Potency [1] | Potency [2] | Potency [3]

C#Cc1ccc([C@@H]2C=C(C(=O)NCc3ccccc3)O[C@H](OCC)[C@H]2CCCO)cc1
inactive: Potency [1] | Potency [2] | Potency [3]

CC(C)n1c(CNC(=O)c2ccccc2F)nnc1SCC(=O)NC1CCCCC1
inactive: Potency [1] | Potency [2] | Potency [3]

CCCCOC(=O)CCn1c(=S)oc2ccccc21
inactive: Potency [1] | Potency [2] | Potency [3]

COCCCNC(=O)c1ccc2c3c(onc13)-c1ccccc1C2=O
inactive: Potency [1] | Potency [2] | Potency [3]

Clc1cccc(-c2nc3ccc(Cl)cn3c2Cc2ccsc2)c1
inactive: Potency [1] | Potency [2] | Potency [3]

Cc1ccc(CN(Cc2ccco2)C(=O)c2ccccc2Br)o1
inactive: Potency [1] | Potency [2] | Potency [3]

O=c1cc(CN2CCN(S(=O)(=O)c3cccc(Cl)c3)CC2)c2ccc(O)cc2o1
inactive: Potency [1] | Potency [2] | Potency [3]
